Results taken from PubChem BioAssay (NCATS).
Results filed as inconclusive are left out. Values without a mark were called inactive. Active and inactive are the calls of the source. Calls come from the whole dose curve; as a rule, active = well fitted inhibition curve with a large enough effect; inconclusive = small, poorly fitted or top-dose-only effect; inactive = flat fitted curve, though single readings scatter.

The molecules below were run on Zika virus NS2B-NS3 protease (assay: Primary screen GU AMC qHTS for Zika virus inhibitors (AID 1347154;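 note: 0% = no-inhibitor control and -100% = no-enzyme control; nearly all actives have a fitted effect of over 70% in size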)). Conditions: Zika NS2B-NS3 unlinked protease, AMC fluorogenic substrate; series mostly up to 54.1 µM; activity change, negative = inhibition: at the top concentration.
How it was run: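 Fluorogenic AMC-substrate cleavage by noncovalent NS2B-NS3 protease complex (25 nM, pH 8.0 Tris buffer with Tween 20) followed for 15 minutes at room temperature (~20% conversion). Percent inhibition from ex340/em450 signal change, fitted by 4-parameter Hill equation.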

Structure (SMILES)	activity change, negative = inhibition	Potency
Nc1ccc(C(=O)O)c(O)c1	-3.63%	–
Cc1nc2ccccc2n1Cc1ccc(Cl)cc1	-6.25%	–
NC(=S)NCCC[C@H](N)C(=O)O	9.32% [at 104 µM]	–
O=C(O)c1ccccc1Nc1cccc(C(F)(F)F)c1	-2.28%	–
O=C1CN(/N=C/c2ccc(-c3ccc([N+](=O)[O-])cc3)o2)C(=O)N1	16.9% [at 104 µM]	–
O=C(Nc1ccc(C(=O)O)c(O)c1)c1ccccc1	-8.04%	–
C#C[C@]1(O)CC[C@H]2[C@@H]3CCc4cc(O)ccc4[C@H]3CC[C@@]21C	-8.29%	–
Ic1ccc(N2CCN(Cc3c[nH]c4ncccc34)CC2)cc1	-4.17%	–
CC(C(=O)O)c1ccc2c(c1)[nH]c1ccc(Cl)cc12 (stereo unspecified)	4.97%	–
CC(C(=O)O)c1ccc(C(=O)c2ccccc2)s1 (stereo unspecified)	-5.98%	–
c1ccc2sc(SSc3nc4ccccc4s3)nc2c1	-1.43% [at 25.8 µM]	–
O=C1CN(/N=C/c2ccc([N+](=O)[O-])o2)C(=O)N1	-8.24%	–
CN(C)CCn1nnnc1SCC1=C(C(=O)O)N2C(=O)[C@@H](NC(=O)Cc3csc(N)n3)[C@H]2SC1	4.57%	–
COc1cc(/C=C/C(=O)CC(=O)/C=C/c2ccc(O)c(OC)c2)ccc1O	11%	–
O=C(O)c1cc(O)c(O)c(O)c1	-5.76%	–
CC1(C)C[C@@H]1C(=O)N/C(=C\CCCCSC[C@H](N)C(=O)O)C(=O)O	9.2%	–
CCCCCCCCCCCCCCCC(=O)OC(C)C	1.2%	–
CCCCCCCCCCCCCCCCCC(=O)O	-3.93%	–

Structure (SMILES)	activity change, negative = inhibition	Potency
C=CCCCCCCCCC(=O)O	-0.57%	–
N#C/C(=C\c1ccc(O)c(O)c1)C(=O)NCc1ccccc1	15.3%	–
O=C(O)[C@@H]1C[C@@H](C(=O)O)N1	–	inactive
CCCCC1C(=O)N(c2ccccc2)N(c2ccc(O)cc2)C1=O (stereo unspecified)	-12.2%	–
CCCC(=O)OC[C@@H](OC(=O)CCC)[C@@H](OC(=O)CCC)[C@H](Cn1c2nc(=O)[nH]c(=O)c-2nc2cc(C)c(C)cc21)OC(=O)CCC	-12.6%	–
CCCCCCCC/C=C/C(=O)O	-1.61%	–
O=C(O)c1cc([N+](=O)[O-])ccc1NCCCc1ccccc1	4.05%	–
COc1ccc(-c2cc(=S)ss2)cc1	-9.05%	–
CN(C)[C@@H]1C(=O)C(C(=O)NCN2CCCC2)=C(O)[C@@]2(O)C(=O)C3=C(O)c4c(O)cccc4[C@@](C)(O)C3C[C@@H]12 (stereo partly specified)	-14.3%	–
N=C(N)N	0.732%	–
CC(=O)SCC(CC(=O)c1ccc(C)cc1)C(=O)O (stereo unspecified)	-2.95%	–
CNC(=O)c1c(I)c(NC(=O)CCCCC(=O)Nc2c(I)c(C(=O)O)c(I)c(C(=O)NC)c2I)c(I)c(C(=O)O)c1I	-2.04%	–
Cc1ccc(C(=O)c2ccc(CC(=O)O)n2C)cc1	-2.61%	–
O=C(O)Cc1ccc2c(c1)C(=O)c1ccccc1CO2	-0.0253%	–
O=C1C(SCCO)=C(SCCO)C(=O)c2ccccc21	13.3%	–
S=c1[nH]c2ccccc2s1	-3.33% [at 104 µM]	–
O=C(CCN1CCN(CCO)CC1)N1c2ccccc2Sc2ccc(C(F)(F)F)cc21	1.76%	–
Cc1[nH]cnc1CN1CCc2c(c3ccccc3n2C)C1=O	-6.73%	–
